Read-out in one test: TIMP1, TIMP1 (gene 7076)
Put plainly: LTEA_HepaRG_TIMP1: Life Technologies and Expression Analysis (LTEA) Assay for TIMP1 using HepaRG (AID 2283534; active means hit-call score of the fitted dose curve at least 0.9, where 1 is the maximum; inactive means score below 0.9;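 further: TaqMan qRT-PCR signal normalized to ACTB GAPDH and POLR2A housekeeping genes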). The settings on record: mRNA level, 48 h; actives raise or lower the signal. The method, boiled down: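 HepaRG, 48 h exposure, 8-pt half-log series from 100 uM in 0.5% DMSO, duplicates; TIMP1 transcript by Fluidigm qRT-PCR, housekeeping-normalized; bidirectional curve fit vs DMSO baseline.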

Read-out in test [1]: Tumor necrosis factor receptor 1 (TNFRSF1A), TNFRSF1A (gene 7132)
Put plainly: LTEA_HepaRG_TNFRSF1A: Life Technologies and Expression Analysis (LTEA) Assay for Tumor necrosis factor receptor 1 (TNFRSF1A) using HepaRG (AID 2283535; active means hit-call score of the fitted dose curve at least 0.9, where 1 is the maximum; inactive means score below 0.9). Conditions: mRNA level, 48 h; actives raise or lower the signal. The method, boiled down: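 HepaRG, 48 h plating then 48 h chemical exposure, serum-free induction media; 8-pt CRC from 100 uM, half-log, 0.5% DMSO vehicle, duplicates. Readout: TaqMan qRT-PCR (Fluidigm), housekeeping-gene normalized; bidirectional fit vs DMSO.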

Read-out in test [2]: Thyroid Hormone Responsive (THRSP), THRSP (gene 7069)
The experiment in a line: LTEA_HepaRG_THRSP: Life Technologies and Expression Analysis (LTEA) Assay for Thyroid Hormone Responsive (THRSP) using HepaRG (AID 2283536; active means hit-call score of the fitted dose curve at least 0.9, where 1 is the maximum; inactive means score below 0.9). Conditions: mRNA level, 48 h; actives raise or lower the signal. The method, boiled down: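 mRNA induction or loss relative to 0.5% DMSO vehicle was fitted bidirectionally across an eight-point curve whose highest exposure was 100 uM. Human HepaRG liver cells received chemicals in duplicate over 48 h before RNA extraction.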

Read-out in test [3]: UDP glucuronosyltransferase (UGT1A1), UGT1A1 (gene 54658)
Put plainly: LTEA_HepaRG_UGT1A1: Life Technologies and Expression Analysis (LTEA) Assay for UDP glucuronosyltransferase (UGT1A1) using HepaRG (AID 2283538; active means hit-call score of the fitted dose curve at least 0.9, where 1 is the maximum; inactive means score below 0.9). Conditions: mRNA level, 48 h; actives raise or lower the signal. In short, it runs like this:
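Differentiated human HepaRG cells in serum-free induction medium were exposed in duplicate for 48 h to eight half-log concentrations up to 100 uM in 0.5% DMSO. UGT1A1 mRNA was quantified by TaqMan qRT-PCR, normalized to ACTB, GAPDH and POLR2A, and fitted bidirectionally against DMSO.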

Read-out in test [4]: UDP glucuronosyltransferase (UGT1A6), UGT1A6 (gene 54578)
Put plainly: LTEA_HepaRG_UGT1A6: Life Technologies and Expression Analysis (LTEA) Assay for UDP glucuronosyltransferase (UGT1A6) using HepaRG (AID 2283539; active means hit-call score of the fitted dose curve at least 0.9, where 1 is the maximum; inactive means score below 0.9). The settings on record: mRNA level, 48 h; actives raise or lower the signal. The method, boiled down: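 qRT-PCR readout of UGT1A6 mRNA (normalized to ACTB/GAPDH/POLR2A) in differentiated HepaRG cells after 48 h chemical exposure; 8 concentrations, top 100 uM, half-log steps, 0.5% DMSO. Bidirectional curve fit relative to DMSO baseline.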

Read-out in test [5]: X-box binding protein 1 (XBP1), XBP1 (gene 7494)
The experiment in a line: LTEA_HepaRG_XBP1: Life Technologies and Expression Analysis (LTEA) Assay for X-box binding protein 1 (XBP1) using HepaRG (AID 2283540; active means hit-call score of the fitted dose curve at least 0.9, where 1 is the maximum; inactive means score below 0.9). The settings on record: mRNA level, 48 h; actives raise or lower the signal. In short, it runs like this:
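HepaRG, 48 h exposure, 8-pt half-log CRC top 100 uM, 0.5% DMSO vehicle, duplicates. Readout: TaqMan qRT-PCR of XBP1 mRNA, housekeeping-normalised (ACTB/GAPDH/POLR2A); bidirectional fit vs DMSO baseline.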

Test [6] in a line: LTEA_HepaRG_LDH_cytotoxicity: Cytotoxicity Assessment in the Life Technologies and Expression Analysis (LTEA) Assay (AID 2283563).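 On AC50: LDH activity released into spent culture medium as a marker of cell death.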 The method, boiled down: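 HepaRG (human liver line), 48 h exposure, 8-pt half-log series from 100 uM, 0.5% DMSO vehicle, duplicates. Read-out: LDH in spent medium. Positive-direction fit vs DMSO baseline.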
Test [7] can be described thus: ATG_XTT_Cytotoxicity: Cytotoxicity Assessment in the Attagene TRANS-FACTORIAL HepG2 Assay (AID 2283584).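 On AC50: cells exposed to compound for 24 h before reading; active means loss of viability signal versus DMSO baseline.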 The method, boiled down: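 XTT readout of cell number in transfected HepG2 cells, 24 h post-dosing; DMSO serves as negative control and baseline, with activity taken as loss of viability signal.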
Test [8] can be described thus: TOX21_p53_BLA_p2_viability: Viability Assessment in the Tox21 HCT-116 p53 Agonism Beta-lactamase Assay, Phase 2 (AID 2283591).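 Further: compound exposure lasted 16 h at 37 °C; actives lower the ATP signal meaning cytotoxicity.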 In short, it runs like this: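 Cytotoxicity readout: CellTiter-Glo ATP luminescence, 30 min at room temperature, after the beta-lactamase read. Cells were HCT116 exposed 16 h at 37C to compounds pin-transferred at 217-fold dilution from DMSO stocks.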

Results filed as inconclusive are left out. Calls of active or inactive are those of the source. How the source made its calls, unless noted: active means hit-call score of the fitted dose curve at least 0.9, where 1 is the maximum; inconclusive means response in the unintended direction; inactive means score below 0.9.

Broadly, the AC50 is the midpoint of the concentration-response curve, whichever way the signal moves.

Consider `Oc1cc(Cl)c(Cl)cc1Cl`, for which the outcome with TIMP1, TIMP1 (gene 7076) is “inactive”; in [1] it was “inactive”; in test [2], “inactive”; in test [3] it was “inactive”; in test [4], “inactive”; in test [5] it was “inactive”. The compound was classed as inactive in test [7]. Besides, in [6], the AC50 is 84.8 µM (active).
For `Nc1ccc(N)cc1`, the outcome in test [7] was inactive.
Take `CN(C)C(=S)S`: the outcome with TIMP1, TIMP1 (gene 7076) is “inactive”; in test [1], “inactive”; in test [2] it was “inactive”; in test [3], “inactive”; in test [4], “inactive”; in [5], “inactive”. The compound was classed as inactive in [6] and in test [7].
Consider `CN(C1CCCCC1)C1CCCCC1`, for which the call in test [7] was inactive.
The same measure, in the same setting: under `C=CCCl` stands “inactive”; under `N#Cc1ccc(Cl)cc1`, “inactive”; under `CCOC(=O)Cc1ccccc1`, “inactive”.
On the same count and under the same terms, to `O=C(CBr)c1ccc(O)cc1` belongs “inactive”.
Still for that read-out and setting: to `CC(C)(C1CCC(O)CC1)C1CCC(O)CC1` (centres undefined) belongs “inactive”; to `CN(N=O)c1ccc([N+](=O)[O-])cc1`, “inactive”.
With `N#Cc1ccccc1Cl`, the compound was called inactive in test [7].
Take `Cc1cc(C)cc(C)c1`: the outcome in the test with TIMP1, TIMP1 (gene 7076) is “inactive”; in [1] it was “inactive”; in test [2], “inactive”; in [3], “inactive”; in [4] it was “inactive”; in [5], “inactive”. Besides, the outcome in test [6] and in test [7] was inactive.
`CC(C)O.CC(C)O.OCCN(CCO)CCO.OCCN(CCO)CCO.[Ti]`: the outcome was “inactive” with TIMP1, TIMP1 (gene 7076); “inactive” in [1]; “inactive” in test [2]; “inactive” in test [3]; “inactive” in test [4]; “inactive” in test [5]. For the same compound, the outcome in test [7] was inactive.
Consider `Cl[C@H]1OCCO[C@@H]1Cl`, for which the compound was called inactive in [7].
Consider `O=C(N[C@H]1CN2CCC1CC2)c1ccc2c(c1)OCCO2`, for which the outcome is “inactive” in the test with TIMP1, TIMP1 (gene 7076); “inactive” in test [1]; “inactive” in test [2]; “inactive” in test [3]; “inactive” in [4]; “inactive” in [5]. In test [6], the compound was called inactive.
On to `CNC(=O)O/N=C/C(C)(C)S(C)(=O)=O`, for which the result in [7] and in test [8] was inactive.
As for `CCOP(=S)(OCC)O/N=C(\C#N)c1ccccc1`, the outcome in test [7] and in [8] was inactive.
Turning to `O=S1OC[C@@H]2[C@H](CO1)[C@]1(Cl)C(Cl)=C(Cl)[C@@]2(Cl)C1(Cl)Cl` (some centres undefined), in test [7], the outcome was inactive. Besides, the AC50 in [8] was 67.1 µM (active).
As for `ClCCCCl`, the outcome in test [7] and in test [8] was inactive.
Regarding `CC(C)(C)c1cc([N+](=O)[O-])cc(C(C)(C)C)c1O`, the compound was classed as inactive in [7]. In test [8], the concentration at half-maximal activity (AC50) was 46.1 µM (active).
For `Cc1ccccc1OP(=O)(Oc1ccccc1C)Oc1ccccc1C`, the call in [7] and in test [8] was inactive.
Take `C=CC(=O)NC(C)(C)CC(C)=O`: the compound was classed as inactive in test [7] and in test [8].
Turning to `CCCCN(CCCCO)N=O`, the compound was called inactive in test [7] and in test [8].
In the case of `CC(C)[C@@H](Nc1ccc(C(F)(F)F)cc1Cl)C(=O)OC(C#N)c1cccc(Oc2ccccc2)c1` (some centres undefined), the compound was classed as inactive in [7] and in [8].
On to `Clc1ccc(C(Cl)(Cl)Cl)cn1`, for which the result in test [7] and in [8] was inactive.
For the compound `c1csc(-c2ccc(-c3cccs3)s2)c1`, the outcome in [7] and in test [8] was inactive.
Take `O=C(NC(=O)c1c(F)cccc1F)Nc1cc(Cl)c(Oc2ncc(C(F)(F)F)cc2Cl)c(Cl)c1`: the result in test [7] and in [8] was inactive.
As for `CCC[CH2][Sn]([CH2]CCC)([CH2]CCC)[CH2]CCC`, the results for the AC50 in test [7] and in test [8] were 33.9 µM (active) and 30.1 µM (active), respectively.

(Values after PubChem BioAssay (EPA / NIEHS).)
